In all, about 13,000 compounds went through this assay and about 3,200 (25%) showed an effect of 50% or more. Some of the results follow.
Each compound was assayed on P. falciparum stage V gametocytes. Conditions: 48 h, 5 µM; inhibitor.
Design: BacTiter-Glo ATP luminescence viability of purified stage V gametocytes in 384-well plates, per cent inhibition versus DMSO

SMILES | % Inhibition [%]
C=CCOC(=O)N1CCC(CNCc2cccc(-c3cccc(-c4nc5cc(F)ccc5[nH]4)c3)c2)C1.O=C(O)C(F)(F)F (stereo not shown) [TCMDC-133045] | -22.96
COc1c(C)[nH]c(C)c(-c2ccc(Oc3cccc(C(F)(F)F)c3)cc2)c1=O [TCMDC-135253] | 67.89
CC[C@H](C)CNC(=O)c1cncc(-c2ccc(CN(C)C3CCN(C)CC3)cc2)c1 [TCMDC-134233] | 22.49
CCCC1N=C(N)N=C(N)N1c1cccc(C(F)(F)F)c1 (stereo not shown) [TCMDC-131298] | -25.37
COc1ccc(-c2cccc(NC(=O)c3cccc(C#N)c3)c2)cc1CN1CCNCC1 [TCMDC-132620] | 19.71
Fc1ccc2[nH]c(-c3ccc(-c4ccc(CN5CCC(CCN6CCCCC6)CC5)cc4)s3)nc2c1 [TCMDC-133932] | 102.4
O=C(Nc1ccc(-c2ccccc2)c(OCCN2CCNCC2)c1)c1ccc(-c2ccc(Cl)cc2)cc1 [TCMDC-138818] | 100.4
O=C(Nc1cccc(-c2ccc(-c3nc4ccc(F)cc4[nH]3)cc2)c1)Nc1ccc(Cl)c(Cl)c1 [TCMDC-133280] | -66.79
O=C1c2ccccc2C(=O)N1CCOc1c(Br)cc(Br)cc1CNCCCNc1cc(=O)c2ccccc2[nH]1 [TCMDC-140115] | -3.219
CC(C)(O)CC(C)(C)c1cc(Cl)ccc1O [TCMDC-131708] | -16.74
NCC1CCCN1Cc1ccc(-c2ccc(-c3nc4cc(C(F)(F)F)ccc4[nH]3)s2)cc1.O=C(O)C(F)(F)F (stereo not shown) [TCMDC-133000] | 16.97
Nc1cccc(CNCc2cccc(-c3ccc(-c4nc5ccccc5[nH]4)cc3)c2)c1.O=C(O)C(F)(F)F [TCMDC-132940] | -44.43
CC(C)n1cc2c(ccc3nc(N)nc(N)c32)n1 [TCMDC-137865] | -36.93
Oc1ccc(Nc2nc(NCc3ccccc3)c3ccccc3n2)cc1 [TCMDC-125641] | -47.6
O=S(=O)(Nc1ccc2nccc(N3CCNCC3)c2c1)c1ccc2oc3ccccc3c2c1 [TCMDC-139406] | -1.818
CC1(CCCCN2CCC(Oc3ccc(F)cc3F)CC2)C(=O)Nc2ccccc21 (stereo not shown) [TCMDC-140794] | -43.13
N#Cc1cc(C(=O)c2cc(Cl)ccc2O)cn(-c2cccc(C(F)(F)F)c2)c1=O [TCMDC-124543] | 16.34
CN(C)CCC1CCN(CCS(=O)(=O)c2cccc(Nc3ccc(-c4cccc(F)c4)cn3)c2)CC1 [TCMDC-134375] | 43.14
COc1ccc(-c2cncc(-c3ccc(OC)c(OC)c3)n2)cc1OC [TCMDC-138247] | 25.57
COc1cc2nccc(Nc3ccc4c(cnn4Cc4cccc(F)c4)c3)c2cc1OC.Cl [TCMDC-138105] | -72.46
CCOc1cc2ncnc(Nc3ccc(OCc4c(Cl)cccc4Cl)c(OC)c3)c2cc1OCC [TCMDC-131927] | -5.801
CCCC[C@@H](C(=O)NCc1ccccc1C(F)(F)F)N1C(=O)CCC1C(=O)Nc1ccc([N+](=O)[O-])cc1 (stereo partly drawn) [TCMDC-141409] | 20.34
CC(Cc1ccc(Cl)cc1)Nc1nc(NC2CCCC2)nc(N2CCC(C#N)(c3ccccc3)CC2)n1 (stereo not drawn) [TCMDC-139928] | -79.71
CCC(CN1C(=O)C(c2ccccc2)(c2ccccc2)N=C1N)c1ccccc1 (stereo not shown) [TCMDC-136879] | 66.04
COc1nc2c(N3CCN(CCNCc4ccc5c(n4)NC(=O)CO5)CC3)ccnc2cc1F [TCMDC-135208] | -25.48

SMILES | % Inhibition [%]
CC1(C)N=C(N)N=C(N)N1OCc1ccc2c(c1)OCO2 [TCMDC-131581] | 47.46
O=C(NCC1CC1)C1CCN(C(c2ccccc2)c2nc3ccccc3s2)CC1 (stereo not shown) [TCMDC-135523] | -36.83
c1ccc(CN2CCc3cc4nccc(N5CCNCC5)c4cc32)cc1 [TCMDC-140118] | -20.01
CC(C)N1CCC(Oc2ccc(CN3CCN(C(c4ccccc4)c4ccc(Cl)cc4)CC3)cc2)CC1 (stereo not shown) [TCMDC-132411] | 68.21
Cc1cccc2[nH]c(-c3ccc(-c4ccc(NC(=O)C5CCN(C)CC5)cc4)cc3)nc12 [TCMDC-132182] | 81.12
COc1ccc2ncc(F)c(CCN3CC[C@@H](CNCc4cc(C)c5c(c4)OCCO5)C3)c2n1 [TCMDC-136077] | 34.91
Cc1nc(-c2ccc(C#N)cc2)sc1C(=O)NCCCCN1CCC(c2ccc3c(c2OCCO)CCCC3)CC1 [TCMDC-138879] | 11.85
O=C(/C=C/c1ccc([N+](=O)[O-])cc1)N1CCC(NS(=O)(=O)c2cccc(C(F)(F)F)c2)CC1 [TCMDC-139443] | -15.57
CCN(C)CCCn1c(N(C)C)nc2cc(-n3cnc4cc(-c5ccc(Cl)cc5)sc4c3=O)ccc21 [TCMDC-138926] | -50.75
CC(=O)Nc1ccc(C(=O)Nc2ccc(-c3cccc(-c4nc5ccc(C(F)(F)F)cc5[nH]4)c3)cc2)cn1 [TCMDC-136829] | 5.637
Cc1ccc(C(C#N)c2ccc3c(C(F)(F)F)cc(C(F)(F)F)nc3n2)cc1 (stereo not drawn) [TCMDC-123762] | -33.32
NC(N)=NN=Cc1c2ccccc2c(Cl)c2ccc(Cl)cc12 [TCMDC-137911] | 98.76
Cc1ccc(/C=C/C(=O)NC2CCC(N3CCC(c4ccccc4C)CC3)CC2)cc1F (stereo not shown) [TCMDC-133514] | -74.34
CC(C)c1ccc(NC(=O)Nc2ccc(Cn3ncc(N4CCCNCC4)c(Cl)c3=O)cc2)cc1 [TCMDC-133325] | -40.87
NCCC(=O)Nc1ccc(-c2cnc3[nH]cc(-c4ccc(C(=O)O)cc4)c3c2)cn1 [TCMDC-136494] | 31.68
O=C(NCCCCCN1CCC(c2c[nH]c3ccccc23)CC1)Nc1cccc(Br)c1 [TCMDC-139116] | -20.19
CCCc1cc(NCC)nc(Nc2ccc(C)cc2)n1 [TCMDC-134013] | -22.6
O=S(=O)(Nc1cccc(F)c1CNCc1ccccn1)c1ccc(Cl)c(Cl)c1 [TCMDC-132598] | 71.21
CC1CN(Cc2cccc(F)c2)CCN1c1ccc(NC(=O)c2cccs2)cc1 (stereo not drawn) [TCMDC-135009] | 3.6
CCCCCCNCCOc1ccc(-c2nc(-c3ccccc3)c(-c3ccccc3)[nH]2)cc1 [TCMDC-137684] | 76.06
O=C(c1cccc(Cl)c1)N1CCN(c2ccc([N+](=O)[O-])c(NC3CC3)c2)CC1 [TCMDC-125827] | 67.12
CCN(CCNC(=O)C1CCN(c2cc(-c3cccc(C)c3)ncn2)CC1)Cc1ccccc1 [TCMDC-124739] | 86.1
CCCCCCN1CCC(NCc2cccc(C#N)c2)CC1 [TCMDC-141670] | -17.05
Cc1cc(N(C)C)nc(Nc2ccc(NC(=O)c3c(F)cccc3Cl)cc2)n1 [TCMDC-124976] | 3.565

— PMC4552634, “A New Set of Chemical Starting Points with Plasmodium falciparum Transmission-Blocking Potential for Antimalarial Drug Discovery” (PLoS ONE, 2015)
